# Bioassay records deposited in PubChem by National Center for Advancing Translational Sciences (NCATS).
# FBPA coupling cs – counter-screen for Giardia aldolase inhibitors: coupling enzyme system; coupling enzyme system counterscreen, AmpLite Red fluorescence; activity change, negative = inhibition, % at 58.2 µM, hits read low; 290,000 tested, 0.67% active; in the data active = activity change below about -30%
#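 Fluorescence at 525 nm excitation and 598 nm emission measured inhibition of the coupled detection system without aldolase. Compounds (at 57.5 uM final) were preincubated 10 min at room temperature with coupling enzyme reagent before a 20 min substrate/AmpLite Red step.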
# USP2a inh – inhibitors of human ubiquitin-specific protease USP2a. USP2 core, Ub-CHOP2 coupled fluorogenic reporter, 485/531. Potency, µM (series often up to 38.3 µM), for inactives: at the top dose activity change, negative = inhibition, hits mostly inhibitors. AID 463254. 330,000 tested, 0.01% active. O75604;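 also: potency is read from the fitted curve at half-maximal effect; plate controls were DMSO wells for no effect and full inhibition by NEM control for full effect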
#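 Cell-free coupled assay: 10nM USP2 core preincubated 30min RT with compound in Tris-HCl pH 8.0/CaCl2/CHAPS buffer, then 25nM Ub-CHOP2 and 25nM reporter substrate; fluorescence (Ex 485/Em 531) read after 60min RT, normalized to NEM inhibition, concentration-response curves fitted.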
# USP1-UAF1 inh – USP1/UAF1 (human) deubiquitinase inhibition; O94782; recombinant USP1/UAF1, Ub-Rhodamine cleavage fluorescence; Potency, µM (top dose mostly 57.1 µM), for inactives: top-dose activity change, negative = inhibition, actives largely listed as inhibitors; 390,000 tested, 0.23% active; AID 743255; also: potency is read from the fitted curve at half-maximal effect; nearly all actives have a fitted effect of over 60% in size
# Target sequence (O94782 whole entry, looked up): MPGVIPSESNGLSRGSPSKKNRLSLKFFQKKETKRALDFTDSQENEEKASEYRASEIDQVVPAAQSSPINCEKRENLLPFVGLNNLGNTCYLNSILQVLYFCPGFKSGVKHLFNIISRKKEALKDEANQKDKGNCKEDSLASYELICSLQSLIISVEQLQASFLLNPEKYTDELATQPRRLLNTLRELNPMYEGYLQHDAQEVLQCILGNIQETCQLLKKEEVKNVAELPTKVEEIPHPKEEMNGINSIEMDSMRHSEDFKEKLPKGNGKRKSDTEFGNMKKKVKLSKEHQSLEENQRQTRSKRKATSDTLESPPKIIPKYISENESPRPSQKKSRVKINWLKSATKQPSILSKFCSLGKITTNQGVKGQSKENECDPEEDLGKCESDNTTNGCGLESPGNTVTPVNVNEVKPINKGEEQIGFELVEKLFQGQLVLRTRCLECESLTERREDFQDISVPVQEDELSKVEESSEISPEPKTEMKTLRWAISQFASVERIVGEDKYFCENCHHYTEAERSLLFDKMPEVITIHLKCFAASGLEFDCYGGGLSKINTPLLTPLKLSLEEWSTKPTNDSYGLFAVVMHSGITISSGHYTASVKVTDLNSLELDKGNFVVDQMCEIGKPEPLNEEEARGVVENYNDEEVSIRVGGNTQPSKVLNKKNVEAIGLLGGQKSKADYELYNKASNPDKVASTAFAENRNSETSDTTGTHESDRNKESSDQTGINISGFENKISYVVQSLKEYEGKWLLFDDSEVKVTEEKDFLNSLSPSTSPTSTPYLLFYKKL
#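 High-throughput fluorogenic screen: 1nM USP1/UAF1 complex, Ub-Rho substrate 150nM final, 50mM HEPES pH 7.8 with 0.5mM EDTA, 0.1 mg/ml BSA, 1mM TCEP and 0.01% Tween-20.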
# PI4K2A block – inhibitors of human PI4K2A; Q9BTU6; purified PI4K2A, ADP-Glo luminescence, 1 h; active compounds read low; activity change, negative = inhibition, % at 76.9 µM; 420,000 tested, 0.13% active; AID 1346378; in the data active = activity change below about -50%; inconclusive = mostly about -30% to -49%;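 also: -100% = wells without enzyme as full effect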
#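 PI4K2A activity was measured by ADP-Glo luminescence: enzyme (4 ug/mL stock) and phosphatidylinositol (1.2 mM stock) in Tris pH 7.5/MgCl2/EGTA/Triton X-100 buffer were reacted with ATP (300 microM stock) for one hour at ambient temperature.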
# Eya2 inh – inhibitors of human Eya2 phosphatase activity | recombinant Eya2, OMFP fluorescence dephosphorylation (OMFP is methylfluorescein phosphate) | 330,000 tested, 0.006% active | O00167 | AID 488837 | Potency, µM (top dose mostly 76.9 µM), inactives show at the top dose activity, negative = inhibition, actives largely listed as inhibitors; also: potency is read from the fitted curve at half-maximal effect
#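 Eya2 protein (added as 0.2 uM solution) was preincubated with compound for 10 min at ambient temperature in 50 mM HEPES pH 7.5, 50 mM NaCl, 5 uM MgCl2, 0.05% BSA, 1 mM DTT. OMFP (added at 50 uM) then reacted 10 min; fluorescence read at 485/525 nm.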
# GALK inhibitor – inhibitors of human galactokinase | P51570 | Purified GALK, Kinase-Glo residual ATP luminescence | Potency, µM (titrated, usually from 57.5 µM), without a hit: top-dose activity change, negative = inhibition, hits mostly inhibitors | 270,000 tested, 0.007% active | AID 1868; also: potency is read from the fitted curve at half-maximal effect
#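 Luminescence from leftover ATP (Ultra-Glo luciferase/luciferin) served as read-out after a 1 h room-temperature reaction of 5 nM GALK with 35 uM ATP and 100 uM galactose.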
# The depositor's hits bear a star; i = inactive; ? = inconclusive; / = no result given; [ ] = remark or other dose. The list is not random: actives were taken first. Their share in the collection is about 0.71%. Unless noted, calls follow the shape of the dose curve; as a rule, active = well fitted curve in the direction sought with a large enough effect; inconclusive = small, poorly fitted or top-dose-only effect, or another doubt; inactive = no such curve, though single readings can be large; an effect the other way counts as inactive or inconclusive. Unless noted, % is scaled to controls: 0 for no effect and ±100 for the full control effect.
SMILES,FBPA coupling cs,USP2a inh,USP1-UAF1 inh,PI4K2A block,Eya2 inh,GALK inhibitor
O=C(N/N=C/c1cccs1)c1cccc2cc[nH]c12,-5,2%,-21%,-4,25µM*,-2%
CCOC(=O)C1=C(C)N[C@@]2(O)c3ccccc3C(=O)[C@@]12O,-13,1%,-21%,-11,-10%,-4%
CCOc1cc(N2CCOCC2)c(OCC)cc1NC1=NCCCCC1,-32*,-2%,-32%,-4,3%,2%
COc1ccc(OC)c2[nH]c(=O)c(CCNS(=O)(=O)c3ccc(Cl)cc3)cc12,-33*,2%,-3%,10,-13%,3%
Nc1ccc2nc3c(=O)n(C4CCCCC4)c(=O)[nH]c3nc2c1,-15,?,102%,8,?,-2%
CN(C)c1ccc(-c2nccc(Nc3ccc(F)cc3)n2)cc1,-8,/,/,/,/,/
O=C1C(O)=C(O)C(=O)c2ccccc21,/,/,16µM*,-50*,/,/
Cc1ccc(NC(=O)c2ccc(-n3cccn3)c([N+](=O)[O-])c2)cc1,-12,-1%,-4%,0,7%,-7%
CCOC(=O)Cn1cccc1-c1nc(-c2ccc(OC)cc2)c(-c2ccc(OC)cc2)s1,/,/,/,3,/,/
CCCCCCCCCCCCCCCCCCNC(=O)OC1CCN(C(=O)OC[C@H](COC(=O)N(Cc2cccc[n+]2CC)C(=O)c2ccccc2OC)OC)CC1,/,/,/,1,/,/
CCSc1nnc(-c2sc3nnc(-c4ccccc4)c(-c4ccccc4)c3c2N)o1,-2,5%,18µM*,-11,27%,5%
COc1cccc(C2NC(=S)NC3=C2CCc2ccccc23)c1 (centres undefined),-43*,-1%,-1%,-2,-3%,1%
Cc1ccc2cccc(Oc3ncnc4scc(-c5ccc(Cl)cc5)c34)c2n1,-5,4%,14µM*,0,-2%,-3%
COC(=O)C1=C(C(=O)OC)[C@@H]2N(C)c3ccccc3[C@@]23C[C@@H](C(=O)OC)N(S(=O)(=O)c2ccc(OC)cc2)C3=N1,-2,/,/,/,/,/
O=[N+]([O-])c1ccc(C=Nc2cccc3ccccc23)s1,-28,1%,14µM*,-7,9%,1%
CCc1nc(-c2ccccc2)c2ccccn12,-43*,-13%,3%,-8,-2%,-2%
COC(=O)C1=C(C)NC(C)=C(C(=O)OCCSc2ccccc2)C1C (centres undefined),-4,/,/,/,/,/
O=C(Nc1cccc(C(F)(F)F)c1)c1ccc2snnc2c1,/,/,-28%,-8,/,/
CC(=O)Nc1ccc2nc3ccccc3nc2c1,-33*,4%,-3%,-26,2%,4%
CC[C@]12c3[nH]c4cc(-c5ccco5)ccc4c3CCN1C(=O)[C@@H](CC(=O)NCCC1=CCCCC1)C[C@@H]2C(=O)N1CCN(C(=O)c2ccco2)CC1,/,-17%,-25%,-53*,-3%,/
Cc1ccc2oc(-c3ccccc3C(=O)O)cc(=O)c2c1,5,1%,-3%,-6,-9%[15.4 µM],1%
N#CCc1nn2c3c(cnc2c1C#N)C(=O)CCC3,-32*,0%,?,-7,-11%,0%
COc1cc(C2C(C(=O)N3CCOCC3)=C(C)NC3=C2C(=O)CCC3)ccc1OC(C)=O (centres undefined),-33*,0%,-17%,0,10%,-1%
CN(C)[C@@H]1C(=O)C(C(=O)NCN2CCCC2)=C(O)[C@@]2(O)C(=O)C3=C(O)c4c(O)cccc4[C@@](C)(O)C3C[C@@H]12 (some centres undefined),/,/,/,-3,/,/
O=C(O)c1cccc(C(=O)O)n1,-80*,2%,/,/,2%,-1%
SMILES,FBPA coupling cs,USP2a inh,USP1-UAF1 inh,PI4K2A block,Eya2 inh,GALK inhibitor
CCc1ccc(S(=O)(=O)/N=C2\C=C(Nc3cccc(C(=O)O)c3)C(=O)c3ccccc32)cc1,-44*,-3%,5.6µM*,?,-20%,-30%
N#Cc1c(N2CCN(c3ccc(F)cc3)CC2)nc(N)c2c(N)nc3c(c12)CC(=O)N3C1CC1,-16,1%,-15%,-2,0%,0%
CCOc1ccccc1C(=O)NC1CC2CCCC(C1)N2Cc1nnnn1Cc1ccco1 (centres undefined),0,3%,-4%,4,-1%,2%
C[C@H]1Cc2c(-c3ccccc3)nc3c(c2CO1)CN(C(=O)NCCc1c[nH]c2ccccc12)CC3,3,/,/,/,/,/
COC(=O)c1cc(C)nc2c1C(=O)C(=O)C=C2N1CCOCC1,-79*,1%,1.3µM*,-83*,-1%,7.1µM*
Cc1nc(N2CCOCC2)c2nc(-c3ccccc3)n(CCN3CCCC3)c2n1,1,/,/,/,/,/
O=C(O)c1ccc(C2CCCCC2)cn1,-49*,1%,-14%,-18,-21%,0%
N#CSCC(=O)O,/,/,/,0,/,/
NC(=O)c1ccc(N=C2C(=O)Nc3ccc([N+](=O)[O-])cc32)cc1,-30*,2%,14µM*,?,15%,3%
COc1cc(C(c2c(C)[nH][nH]c2=O)c2c(C)[nH][nH]c2=O)ccc1OC(=O)c1cccc([N+](=O)[O-])c1,-16,-9%,-5%,-20,16%,-1%
Cc1ccc(NCc2ccccc2OCc2ccccc2F)cc1,-6,-10%,-9%,-17,-2%,-1%
COC(=O)CN1C(=O)S/C(=C/c2ccc(N3CCCCC3)o2)C1=O,-43*,?,28µM*,-16,?,-1%
O=C1C(Cl)=C(NCCN2CCCCC2)C(=O)c2ccccc21,-37*,0%,18µM*,-1,9%,-2%
COC(=O)C(N)Cc1ccc(O)c(O)c1 (centres undefined),-7,2%,0%,2,3%,-2%
CCOC(=O)/C(C#N)=C/C=C1/C=CC=CN1C,-1,-2%,-16%,4,8%,1%
COc1ccc(CN2CCNC(=O)C2CC(=O)N2CCCCO2)cc1OC (centres undefined),-30*,0%,-12%,-4,10%,-1%
CCOC(=O)c1c(C)oc2c1c1c(c3ccccc32)OCN(Cc2ccccn2)C1,-37*,4%,-24%,7,-13%,-3%
COc1cccc(O)c1O,-33*,/,/,/,/,/
COCc1cc(=O)n2[nH]c(C(F)(F)F)nc2n1,-9,4%,-2%,-2,-10%,1%
COC(=O)NC(/C(C(=O)OC)=C(\C)NCc1ccccc1)c1cccc(F)c1 (centres undefined),-3,/,/,/,/,/
COC(=O)c1c(C)[nH]c(O)c1C=Nc1ccc(C#N)cc1,-36*,9%,-14%,-6,10%,-2%
Cn1c2ccccc2c(=O)n2c(=O)c3ccccc3cc12,-35*,0%,/,/,?,?
CCOC(=O)c1c(C)n(OCc2ccccc2)c2ccc3nonc3c12,-2,-9%,?,2,3%,-4%
